# In the library only some 1.5% were active in any assay of this set; here they are far more common.
# Cdc25B inh: human M-phase inducer phosphatase 2 inhibition | inhibition, %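 (compounds tested at 10 µM final in the well)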 | recombinant Cdc25B, OMFP fluorescence Ex485/Em525 | P30305 | actives 0.1% (n = 65,000); in the data active means inhibition above about 50%
# TNAP act DEA: activators of human TNAP at intermediate phosphate acceptor; P05186; purified TNAP, CDP-star luminescence, 100 mM DEA, 30 min; stronger effect = higher value; scale: 0 levamisole-inhibited, 1 vehicle-only enzyme; activation factor at 20 µM; 64,000 tested, under 10 active; AID 813;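 active means activation factor of at least 2 at 20 µM, relative to controls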
# DUSP1 inh: inhibitors of human MKP-1 phosphatase | P28562 | recombinant MKP-1, OMFP hydrolysis fluorescence | inhibition, %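 (compounds tested at a single concentration somewhere between 10 and 100 µM)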 | actives 0.15% (n = 65,000);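 active means inhibition above about 50%, limit read from the data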;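 further: 0% = DMSO max control wells and 100% = wells with enzyme stopped by NaOH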
# Hsp90 block: displaces geldanamycin probe from tumor Hsp90; actives 0.35% (n = 64,000); inhibition, % at 30 µM; NCI-N417 lysate Hsp90, Cy3B-geldanamycin FP displacement; AID 429; P07900;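 active means inhibition above 50%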;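 further: 0% = tracer plus lysate wells and 100% = tracer alone without lysate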
# PLAP act: human PLAP activation. P05187. purified PLAP enzyme, luminescent substrate read-out; stronger effect = higher value. activation fold at 20 µM. actives 1.2% (n = 96,000). AID 696; in the data active means activation fold above about 2
# HePTP inh: blocks human HePTP tyrosine phosphatase; P35236; recombinant HePTP phosphatase activity, OD absorbance; inhibition, % at 20 µM; actives 0.64% (n = 110,000); AID 521; in the data active means inhibition above about 50%;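 further: plate controls were vehicle for no effect and reference inhibitor for full effect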
# Target sequence (P35236 whole entry, looked up): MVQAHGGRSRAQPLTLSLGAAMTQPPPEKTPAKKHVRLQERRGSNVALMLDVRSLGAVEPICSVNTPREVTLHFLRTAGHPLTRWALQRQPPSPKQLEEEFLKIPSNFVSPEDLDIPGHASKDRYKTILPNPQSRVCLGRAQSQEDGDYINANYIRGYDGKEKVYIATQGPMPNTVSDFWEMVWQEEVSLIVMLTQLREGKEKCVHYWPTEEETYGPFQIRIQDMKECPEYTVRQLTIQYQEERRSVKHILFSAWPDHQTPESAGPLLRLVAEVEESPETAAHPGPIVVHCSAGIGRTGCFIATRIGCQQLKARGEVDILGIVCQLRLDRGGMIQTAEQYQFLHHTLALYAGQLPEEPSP
# * marks the source's active call; other numbers are inactive results; · = no result shown.
SMILES,Cdc25B inh,TNAP act DEA,DUSP1 inh,Hsp90 block,PLAP act,HePTP inh
O=C(CSc1nc2ccc(N3C(=O)c4ccccc4C3=O)cc2s1)c1ccc(F)cc1,·,·,·,·,·,1.6
COc1ccc(C2CC(C(F)(F)F)n3ncc(C(=O)Nc4cccc(C(C)O)c4)c3N2)cc1OC (centres undefined),·,·,·,·,·,14.6
CC(C)(C)c1ccc(OCCNC(=O)c2ncn[nH]2)cc1,·,·,·,·,2.7*,·
Nc1nc(SCc2c(Cl)cccc2Cl)n[nH]1,·,·,·,·,1.9,·
C=CCc1cc(/C=C2/C(=O)NC(=O)N(c3ccc(C)cc3)C2=O)cc(OC)c1O,·,·,·,·,·,6.6
CCOC(=O)N1CCC(N2CCN(S(=O)(=O)c3ccc(Cl)cc3)CC2)CC1,·,·,·,·,2*,·
O=C(NNc1nc2ccccc2s1)C1CC1,·,·,·,·,2.2*,·
Cc1ccc(CNC(=O)C(=O)Nc2ccc(Br)cc2)cc1,·,·,·,·,·,5.4
CC1=NN(C(=O)CCc2ccccc2)C(O)(c2ccc(Br)cc2)C1 (centres undefined),·,·,·,·,·,-8.8
O=C1/C(=C/c2ccc(C(F)(F)F)cc2)SC(=S)N1Cc1ccccc1,·,·,·,·,·,-3.7
CCC(=O)NC(c1ccc(N(C)C)cc1)c1ccc2cccnc2c1O (centres undefined),·,·,·,·,·,-14.3
CCCn1cnc2cc(NCc3cccc(OC)c3O)ccc21,-2.9,1,-21.2,5.3,2.7*,6.3
COc1ccc(C)cc1NC(=O)COc1cc(C)c(Cl)c(C)c1,·,·,·,·,·,-7.2
Cc1ccc(OCc2nc(C#N)c(NCCCn3ccnc3)o2)cc1,-7.9,1.1,-4.2,-3.2,1.2,9.0
Cc1ccc2[nH]c3c(N4CCCCCC4)ncnc3c2c1,13.0,0.9,-14.7,-8.6,0.8,5.6
O=C(CN1C(=O)CCC1=O)Nc1nc(-c2ccccn2)cs1,-10.0,15.4*,-1.3,-3.8,2.2*,-4.8
CS(=O)(=O)N1CCN(Cc2ccccn2)CC1,·,·,·,·,·,8.3
CCC(C(=O)Nc1ccc(OC)cc1OC)c1ccccc1 (centres undefined),·,·,·,·,·,103.7*
Cc1ccc(S(=O)(=O)N2CCN(CC(=O)NC3CCCc4ccccc43)CC2)cc1C (centres undefined),·,·,·,·,2.1*,·
CC(C)(C)NCC(O)COc1cccc2c1C[C@H](O)[C@H](O)C2 (some centres undefined),100.2*,0.9,-15.6,-0.4,·,5.8
O=C1CC(N(Cc2ccco2)C(=S)NCCc2ccccc2)C(=O)N1c1ccc(F)cc1 (centres undefined),·,·,·,·,·,-5.4
O=C1NCCCC2c3cc(O)c4ccccc4c3OC12N1CCCCC1 (centres undefined),46.0,1,39.9,94.8*,1.2,8.4
CCOC(=O)c1oc2cc(O)cc(C)c2c(=O)c1-c1cscn1,9.1,0.9,-19.3,-1.8,1.2,-2.7
O=C(COc1ccccc1Cl)NNC(=O)c1ccncc1,·,·,·,·,·,101.1*
Nn1c(SCc2nc3ccccc3[nH]2)nnc1C1CCCCC1,9.3,1.2,-20.1,1.8,2.1*,2.8
SMILES,Cdc25B inh,TNAP act DEA,DUSP1 inh,Hsp90 block,PLAP act,HePTP inh
Nc1c(C(=O)NCc2ccco2)c2nc3ccccc3nc2n1CCc1ccc(F)cc1,·,·,·,·,2*,·
COc1ccc(N2C(=O)/C(=C/c3cc([N+](=O)[O-])cc(OC)c3O)SC2=S)cc1,·,·,·,·,·,104.3*
CCOC(=O)c1ccc(N2NC(=O)/C(=C/c3ccc(C=O)cc3)C2=O)cc1,·,·,·,·,·,95.7*
O=C(O)CCN1C(=O)/C(=C/c2cn(-c3ccccc3)nc2-c2ccc(Br)cc2)SC1=S,·,·,·,·,·,101.3*
CC1CCN(C(=O)CSc2nc3ccc([N+](=O)[O-])cc3s2)C(C)C1 (centres undefined),·,·,·,·,·,4.4
CCOC(=O)c1cc(-c2ccco2)nc2ccc(Br)cc12,·,·,·,·,·,27.3
COc1ccc(CCNC(=O)/C=C/c2ccc([N+](=O)[O-])cc2)cc1,·,·,·,·,·,74.9*
CN(C)CC(Oc1ccc(F)cc1)C(=O)O (centres undefined),·,·,·,·,·,-1.4
COc1ccc(-n2c(SCC(=O)N3CCCC3)nc3c([nH]c4ccccc43)c2=O)cc1,-42.3,1.1,54.2*,-2.8,·,-1.7
CC1CC(Nc2ccccc2)c2ccccc2N1C(=O)c1ccccc1[N+](=O)[O-] (centres undefined),·,·,·,·,·,2.3
CCOc1ccc(C2C(C#N)=C(N)SC(N)=C2C#N)cc1OCC,-6.3,1,11.6,·,2.6*,4.2
CCOC(=O)c1ccc(NC2c3ncccc3C(=O)N2Cc2ccc(F)cc2)cc1 (centres undefined),-2.6,0.9,52.1*,-1.2,1.1,2.2
COc1ccc(-c2n[nH]c(=S)n2C2CCCCC2)cc1,3.0,0.9,0.1,-2.1,2*,2.1
CSC1=C(C#N)C2(CCCC2)C(C#N)=C(N)N1,8.8,0.9,-7.2,-4.1,0.8,1.7
O=C(COc1ccccc1Cl)NNC(=O)c1cccnc1,·,·,·,·,·,-11.9
Cc1cccc(C)c1OCCSc1n[nH]c(N)n1,·,·,·,·,2*,·
COc1ccc(OC)c(NC(=S)NC(NC(=O)c2cccc(C)c2)C(Cl)(Cl)Cl)c1 (centres undefined),·,·,·,·,·,-6.9
COc1ccc(OC)c(C2NC(=S)NC(C)=C2C(=O)Nc2cc(Cl)ccc2C)c1 (centres undefined),·,·,·,·,·,2.0
c1cnc(Nc2nc(-c3cccs3)cs2)nc1,·,·,·,·,·,102.0*
CSCC[C@H](NC(=O)OC(C)(C)C)C(=O)N/N=C/c1c(C)[nH]c(=O)[nH]c1=O,·,·,·,·,2.2*,·
COc1ccc(C(NC(C)=O)c2ccc3cccnc3c2O)c(OC)c1 (centres undefined),1.4,1.3,3.6,0.5,2.4*,8.5
O=c1/c(=C/c2ccco2)sc2nc(-c3ccccc3Br)nn12,1.5,0.4,-4.9,-5.5,2.2*,15.0
CCC1=NN(C(=O)Cc2ccc(OC)cc2)C(O)(c2ccncc2)C1 (centres undefined),·,·,·,·,·,2.7
CCOc1ccc(N2C(=O)NC(=O)/C(=C\c3ccc(Br)o3)C2=O)cc1,·,·,·,·,·,93.2*
CC(=O)N1CCN=C1Nc1c(Cl)cccc1Cl,·,·,·,·,·,-2.0
COc1c(Cl)ccc(Cl)c1C(=O)NCCc1nc2ccccc2[nH]1,·,·,·,·,·,7.4
Cc1c(N=CC=Nc2c(C)n(C)n(-c3ccccc3)c2=O)c(=O)n(-c2ccccc2)n1C,0.9,1,6.1,-3.3,1.1,9.8
